PubChem BioAssay
Active and inactive are the calls of the source.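 Rule for the calls, unless noted: active = compounds whose cell count with miR-34 switched on is under 0.7 times the count with it off; inactive = the rest.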

How the values were obtained:
[1] = sensitizers of A549 cells to miR-34 induction, primary screen, imaging, A549 dox-inducible miR-34, nuclei and caspase counts (AID 1347080); conditions: A549 miR-34 inducible, Hoechst nuclei count, 48 h
[2] = survival rescue of mitochondrial mutant cells in low glucose, primary screen, MELAS cybrids, Rieske KO mouse fibroblasts, CellTiter-Glo (AID 1508586;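 active = mean z-score across replicates of 1.96 or higher in either the MELAS or the Rieske mutant cell line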;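 note: z relative to plate mean and SD of compound and empty wells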)
[3] = stronger effect = lower value, cell number ratio, induced over uninduced
[4] = measured here: relative caspase fold change +Dox/-Dox
[5] = measured here: total cells with miR-34 induction, stronger effect = lower value
[6] = measured here: total cells without miR-34 induction
[7] = MELAS cybrid survival, CellTiter-Glo 48 h, stronger effect = higher value
[8] = Rieske KO mouse fibroblast survival, CellTiter-Glo 72 h
Note: test concentration not given here.

| Structure (SMILES) | fold change [1, 3] | fold change [1, 4] | cell count [1, 5] | cell count [1, 6] | z-score [2, 7] | z-score [2, 8] |
| --- | --- | --- | --- | --- | --- | --- |
| Cn1c(=O)c(F)c(Nc2ccc(I)cc2F)c2c(=O)n(CC(O)CO)cnc21 (stereo not drawn) | 1.04 (inactive) | 0.57 | 3130 | 3010 | -0.414 (inactive) | -1.17 |
| CCCC(C)NC(=O)c1ccc(Cl)c(Cl)c1 (stereo not drawn) | 0.868 (inactive) | 0.485 | 8950 | 10300 | -0.371 (inactive) | 0.701 |
| Cn1nccc1-c1cc(C(=O)NCc2ccc(S(C)(=O)=O)cn2)c(=O)n(-c2cccc(C(F)(F)F)c2)c1 | 0.851 (inactive) | 0.538 | 8120 | 9540 | -0.549 (inactive) | 0.346 |
| CC1(C)S[C@@H]2C(NC(=O)Cc3ccccc3)C(=O)N2C1C(=O)O (stereo partly drawn) | 0.875 (inactive) | 0.906 | 7910 | 9040 | 0.0178 (inactive) | -0.226 |
| CN(C)CCC=C1c2ccccc2Sc2ccc(Cl)cc21 | 1.02 (inactive) | 0.667 | 7540 | 7420 | -0.469 (inactive) | -0.0938 |
| O=C1NC(=O)C(=Cc2ccc(-c3ccc(F)cc3)o2)S1 | 0.882 (inactive) | 0.688 | 8240 | 9340 | -0.386 (inactive) | 0.141 |
| CCCN1CC(CSC)C[C@@H]2c3cccc4[nH]cc(c34)C[C@H]21 (stereo partly drawn) | 0.938 (inactive) | 0.485 | 7000 | 7460 | -0.0829 (inactive) | -0.225 |
| CCC(C)C(=O)OC1CCC=C2C=CC(C)C(CCC3CC(O)CC(=O)O3)[C@H]21 (stereo partly drawn) | 0.904 (inactive) | 0.982 | 4680 | 5180 | -0.482 (inactive) | -0.195 |
| C=C1c2cccc(O)c2C(O)=C2C(=O)[C@]3(O)C(O)=C(C(N)=O)C(=O)C(N(C)C)[C@@H]3C(O)[C@H]12 (stereo partly drawn) | 0.858 (inactive) | 1.09 | 7630 | 8890 | 5.63 (active) | 0.965 |
| CC1=C(C(=O)O)N2C(=O)C(NC(=O)C(N)c3ccccc3)[C@@H]2SC1 (stereo partly drawn) | 0.987 (inactive) | 0.849 | 7060 | 7150 | -0.417 (inactive) | 0.0723 |
| Cc1cc(C(N)=O)ccc1-n1c(CCC(=O)O)ccc1-c1ccc(-n2ccnc2)cc1 | 0.953 (inactive) | 0.396 | 9360 | 9820 | -0.283 (inactive) | 0.463 |
| CC(=O)c1cc([N+](=O)[O-])c(Sc2cccc(Cl)c2Cl)s1 | 0.882 (inactive) | 0.345 | 7980 | 9050 | -0.31 (inactive) | 0.849 |
| CC1(C)C(O[C@H]2OC(C(=O)O)C(O)C(O)C2O[C@@H]2OC(C(=O)O)C(O)C(O)C2O)CC[C@@]2(C)[C@H]3C(=O)C=C4[C@@H]5C[C@@](C)(C(=O)O)CC[C@]5(C)CC[C@@]4(C)[C@]3(C)CC[C@@H]12 (stereo partly drawn) | 0.946 (inactive) | 0.91 | 7600 | 8030 | -0.278 (inactive) | -0.114 |
| Cn1cc(-c2[nH]c3cc(NC(=O)C(N)C4CCCCC4)cc4c3c2C=NNC4=O)cn1 (stereo not drawn) | 0.983 (inactive) | 1.09 | 2060 | 2100 | 0.356 (inactive) | -0.0626 |
| CCC(Nc1ncnc2nc[nH]c12)c1nc2cccc(F)c2c(=O)n1-c1ccccc1 (stereo not drawn) | 0.873 (inactive) | 0.869 | 6860 | 7860 | -0.15 (inactive) | 0.351 |
| C[C@]12C=CC(=O)C=C1CC[C@H]1[C@@H]3CC(O)[C@@](O)(C(=O)CO)[C@@]3(C)CC(O)[C@]12F (stereo partly drawn) | 0.898 (inactive) | 0.627 | 5780 | 6430 | 0.159 (inactive) | -0.119 |
| COC1CC2CCC(C)[C@@](O)(O2)C(=O)C(=O)N2CCCCC2C(=O)OC(C(C)CC2CCC(O)C(OC)C2)CC(=O)C(C)C=C(C)C(O)C(OC)C(=O)C(C)CC(C)C=CC=CC=C1C (stereo partly drawn) | 0.994 (inactive) | 1.19 | 4070 | 4090 | 0.132 | 2.33 |
| C=CC1=C(C(=O)O)N2C(=O)[C@H](NC(=O)C(=NO)c3csc(N)n3)[C@H]2SC1 | 0.881 (inactive) | 1.23 | 7750 | 8790 | -0.382 (inactive) | 0.812 |
| O=C1c2c(O)cc(O)cc2OC(c2cc(O)c(O)c(O)c2)C1O (stereo not drawn) | 0.92 (inactive) | 0.77 | 9760 | 10600 | -0.325 (inactive) | 0.635 |
| Cc1nc(C#Cc2ccnc(Cl)c2)c(C)n1-c1ccc(OC(F)(F)F)cc1 | 1.01 (inactive) | 0.784 | 6890 | 6830 | -0.149 (inactive) | 0.0252 |
| COC1O[C@H]2O[C@@]3(C)CC[C@H]4[C@@H](C)CC[C@@H]([C@H]1C)[C@@]24OO3 (stereo partly drawn) | 0.86 (inactive) | 1.37 | 7410 | 8620 | -0.241 (inactive) | 0.578 |
| CC1O[C@@H](OC2C(O)C[C@H](OC3C(O)C[C@H](OC4CC[C@@]5(C)[C@H](CC[C@@H]6[C@H]5CC(O)[C@]5(C)C(C7=CC(=O)OC7)CC[C@]65O)C4)OC3C)OC2C)CC(O)C1O (stereo partly drawn) | 0.837 (inactive) | 0.829 | 400 | 478 | 0.348 (inactive) | -0.197 |
| CN1CC(=O)N2C(c3ccc4c(c3)OCO4)c3[nH]c4ccccc4c3C[C@@H]2C1=O (stereo partly drawn) | 0.882 (inactive) | 0.922 | 6530 | 7410 | -0.417 (inactive) | 0.533 |
